Experimental findings from PubChem BioAssay AID588689 (Southern Research Specialized Biocontainment Screening …, 2011) are described below.

Broadly, the inhibition is the change of the read-out against control, counted positive when it falls.

Among all 340,000 compounds or so, about 1,000 (0.29%) were called active. Rule as the data show it: inconclusive = inhibition above about 29% without an active follow-up result; inactive = below that. The list is a sample of the results. Entries with a potency or affinity are not part of this list.

In the test the target is Genome polyprotein (Dengue virus type 2 (strain 16681-PDK53)) (UniProt P29991). Put plainly: Dengue-2 NS5 methyltransferase inhibitors, primary screen, biochemical, confirmation dose response (AID 588689). Conditions: Dengue-2 NS5 methyltransferase capping enzyme assay, at 25 µM, stronger effect = higher value.
[1] abbreviates: measured here: pilot screen replicate inhibition.

Turning to `CSc1nsc(SCC(=O)Nc2ccc(NC(C)=O)cc2)n1`, the inhibition is 2.42% (inactive).

In the case of `COc1ccccc1CNS(=O)(=O)c1cccc2nsnc12`, the inhibition is 3.22% (inactive).

Turning to `Cc1ccc(NC(=O)CSCC(=O)NCc2cccc(C(F)(F)F)c2)cc1`, the inhibition was 0.73% (inactive).

`O=C(CSc1nc(O)c(C(c2ccccc2)c2ccccc2)c(=O)[nH]1)N1CCOCC1`: the inhibition was -5.31% (inactive).

As for `Cc1ccccc1-n1cnnc1SCC(=O)Nc1cccnc1Cl`, the inhibition is 2.99% (inactive).

In the case of `CCCCOC(=O)c1ccc(NC(=O)C(=O)NCc2cccnc2)cc1`, the inhibition was -1.56% (inactive).

Turning to `N=C1C(c2nc3ccccc3s2)=C(O)CN1Cc1ccco1`, the inhibition is -1.36% (inactive).

As for `Nc1nc(CSC(=S)N2CCOCC2)nc(Nc2ccccc2)n1`, the inhibition is 1.28% (inactive).

In the case of `Cc1ccc(CNC(=O)C2CCC(=O)N2C(C)C)cc1` (centres undefined), the inhibition was -1.99% (inactive).

Take `O=C(NN1C(=O)/C(=C/c2ccc(O)c([N+](=O)[O-])c2)SC1=S)c1ccccc1Cl`: the inhibition was -3.59% (inactive).

`COc1cc(/C=C2\SC(=O)N(c3ccccc3Cl)C2=O)cc([N+](=O)[O-])c1O`: the inhibition was -6.99% (inactive).

On to `CCc1cccc(N(C(=O)c2csnn2)C(C(=O)NC(C)(C)C)c2ccccn2)c1` (centres undefined), for which the inhibition is -5.18% (inactive).

In the case of `CCC(C)NC(=O)Nc1ccccc1C` (centres undefined), the inhibition was -2.79% (inactive).

In the case of `CCC(=O)c1ccc(OCC(O)CN2CCN(S(=O)(=O)N3CCCCC3)CC2)cc1` (centres undefined), the inhibition is 5.46% (inactive).

`Cc1c(O)c2ccccc2oc1=O`: the inhibition is -7.95% (inactive).

With `O=c1oc2ccccc2c2c1C(O)CO2` (centres undefined), the inhibition was -7.16% (inactive).

Take `OCC1OC2C(NC(=S)N2c2ccccc2)C(O)C1O` (centres undefined): the inhibition was 0.77% (inactive).

Turning to `COc1ccc(C(c2c(C)[nH][nH]c2=O)c2c(C)[nH][nH]c2=O)cc1Br`, the inhibition is -3.47% (inactive).

For `Nc1ccccc1O`, the inhibition is -6.55% (inactive).

On to `Oc1ccccc1O`, for which the inhibition was 0.73% (inactive).

For `O=C(Nc1ccc2c(c1)OCO2)N1CCN(Cc2ccco2)CC1`, the inhibition is 0% (inactive).

Regarding `COc1ccc(NCc2ccc([N+](=O)[O-])s2)c(OC)c1`, the inhibition is 7.28% (inactive).

Regarding `COc1ccc(N2C(=O)/C(=C/c3ccc([N+](=O)[O-])cc3)N=C2C)c(OC)c1`, the inhibition was -3.69% (inactive).

Consider `COc1ccc(OC)c(N2C(=O)c3cccnc3C2=O)c1`, for which the inhibition was 0.65% (inactive). Under setting [1], the inhibition was found to be 1.22%.

Take `COc1ccc(OC)c(N2C(=O)CCCC2=O)c1`: the inhibition is -1.93% (inactive).

In the case of `COc1ccc(NC(=S)N2CCC(C(=O)c3ccc(C)cc3)CC2)cc1`, the inhibition was -11.5% (inactive).

Consider `Cc1ccc(C2=NNC(C(O)C(O)C(O)CO)S2)cc1` (centres undefined), for which the inhibition is -8.04% (inactive).

As for `COc1ccccc1/C=C1\SC(=S)N(CCC(=O)Nc2ccc(C(=O)O)c(O)c2)C1=O`, the inhibition was 19.8% (inactive).

`O=C(CCN1C(=O)/C(=C/c2cccs2)SC1=S)Nc1ccc(C(=O)O)c(O)c1`: the inhibition was 15% (inactive).

On to `O=C(CN1C(=O)S/C(=C\C=C\c2ccccc2)C1=O)Nc1ccccc1C(=O)O`, for which the inhibition is 24.3% (inactive).

On to `O=C(CCN1C(=O)/C(=C\C=C\c2ccccc2)SC1=S)Nc1ccc(C(=O)O)cc1`, for which the inhibition is 9.75% (inactive).

On to `O=C(CCN1C(=O)/C(=C/c2ccccc2Cl)SC1=S)Nc1ccccn1`, for which the inhibition was 1.55% (inactive).

As to `O=C(CCN1C(=O)/C(=C/c2ccccc2Cl)SC1=S)NNC(=O)c1ccccc1O`, the inhibition was -5.13% (inactive).

For the compound `O=C(CCN1C(=O)S/C(=C/c2ccccc2)C1=O)Nc1ccc(C(=O)O)c(O)c1`, the inhibition is 25.9% (inactive).

As for `O=C(CCN1C(=O)S/C(=C/c2ccc(F)cc2)C1=O)Nc1ccc(O)c(C(=O)O)c1`, the inhibition was 19.6% (inactive).

For the compound `CCN(Cc1nc2cc(Cl)ccc2c(=O)[nH]1)C(=O)c1cccc(NC(=O)c2cccs2)c1`, the inhibition is -6.19% (inactive).

As for `Cc1ccc(NC(=O)CCC(=O)c2ccccc2)cc1`, the inhibition was -17.5% (inactive).

As for `Cc1ccc(S(=O)(=O)NCCN2CCOCC2)c(C)c1C`, the inhibition is 3.68% (inactive).

As to `O=C(Cc1ccc(Cl)cc1)N1CCC2(CC1)NCCc1[nH]cnc12`, the inhibition was -10.7% (inactive).

`Cc1cc(NC(=O)CCC(=O)N(c2ccc(F)cc2)C(C(=O)NC2CCCC2)c2cccnc2)no1` (centres undefined): the inhibition was 6.51% (inactive).

On to `O=C(CCN1C(=O)/C(=C/c2ccc3c(c2)OCO3)SC1=S)Nc1ccccc1`, for which the inhibition was 2.89% (inactive).

Consider `O=C(CCCN1C(=O)/C(=C/c2ccc3c(c2)OCO3)SC1=S)Nc1cccc(C(=O)O)c1`, for which the inhibition is 0.32% (inactive).

`CC(C)c1ccc(C2N3CC4([N+](=O)[O-])CN2CC([N+](=O)[O-])(C3)C4(C)C)cc1` (centres undefined): the inhibition is -2.65% (inactive).

In the case of `COc1ccc(C=O)cc1CN1C(=O)c2ccccc2C1=O`, the inhibition was 5.3% (inactive).

`COc1ccc2c(c1)C(=O)N(c1ccccc1OC)C(=O)C2`: the inhibition was 0.7% (inactive).

Turning to `COc1ccc(/C=C2/NC(=O)N(Cc3ccccc3F)C2=O)cc1OC`, the inhibition is 0.77% (inactive).

Take `COc1ccc(/C=C2\C(=O)NC(=O)c3ccccc32)cc1OC`: the inhibition is 25.5% (inactive).

Turning to `COc1ccccc1N1C(=O)Cc2ccccc2C1=O`, the inhibition was 1.63% (inactive).

Take `COc1ccc(C)cc1CN1C(=O)c2ccccc2C1=O`: the inhibition was -12.4% (inactive).

Consider `O=c1cc(Cl)[nH]c(=O)n1Cc1ccc(F)cc1`, for which the inhibition is -9.54% (inactive).

With `Cc1cc(C)cc(NC(=O)c2ccc(NC(=O)c3ccco3)cc2)c1`, the inhibition is -0.32% (inactive).

As for `N#CCC(=O)Nc1ccc(C(=O)NNC(=O)CCN2CCN(c3ccccc3)CC2)cc1`, the inhibition is -13.1% (inactive).

Consider `CCC[C@@H](CN1CCC[C@H]1CN1C(N)=NC[C@H]1CC(C)C)N1C[C@@H](Cc2ccccc2)N(CCCC2CCCC2)C1=N`, for which the inhibition was -0.66% (inactive). Further, the inhibition under setting [1] was -1.83%.

On to `CC(CN1CCN(Cc2ccccc2)CC1)OC(=O)c1ccco1` (centres undefined), for which the inhibition is 2.3% (inactive).

Turning to `Cc1ccc(/C=C(\CCC(=O)O)c2nc3ccccc3s2)cc1[N+](=O)[O-]`, the inhibition is 13.8% (inactive).

For `O=C(O)CC/C(=C\c1ccc(N2CCOCC2)c([N+](=O)[O-])c1)c1nc2ccccc2s1`, the inhibition was 24% (inactive).

With `O=C(O)C/C(=C\c1ccc(N2CCOCC2)c([N+](=O)[O-])c1)c1nc2ccccc2s1`, the inhibition is 6.96% (inactive).

On to `CN(c1ccccc1)c1ccc(/C=C(\CCC(=O)O)c2nc3ccccc3s2)cc1[N+](=O)[O-]`, for which the inhibition was 26.1% (inactive).

In the case of `COc1ccc(NC(=O)C2CCCCN2S(=O)(=O)c2ccc(F)cc2)cc1` (centres undefined), the inhibition is -2.91% (inactive).

On to `Cc1csc2nc(=O)c3ccccc3n12`, for which the inhibition is -0.7% (inactive).

With `Cc1cccc(NCc2cc(Cl)cc(Cl)c2O)n1`, the inhibition is -2.76% (inactive).

Regarding `Oc1c(Cl)cc(Cl)cc1CNc1nc2ccccc2[nH]1`, the inhibition is -17.7% (inactive).

Turning to `O=C(CSc1nnc2scc(-c3ccccc3)n12)NCc1ccc2c(c1)OCO2`, the inhibition is -2.59% (inactive).

With `NC1=C(Cl)C(=O)c2ccccc2C1=O`, the inhibition is -5.02% (inactive).

For `Nc1c(Cl)cc2c(c1Oc1ccccc1)C(=O)c1ccccc1C2=O`, the inhibition is 0% (inactive).

Regarding `Cc1cc(C)n(CC(=O)NNC(=O)COc2ccc(Cl)cc2Cl)n1`, the inhibition is -9.01% (inactive).

Regarding `COc1ccc2c(c1)[nH]c1c(=O)n(CCN3CCOCC3)cnc12`, the inhibition was -4.77% (inactive).

Take `O=C(CN(C(=O)Cn1nnc(-c2ccc(F)cc2)n1)c1ccc(F)cc1)NC1CCCC1`: the inhibition was -4.85% (inactive).

For `O=C(NCc1cccs1)c1nc2c(nnn2Cc2ccc(F)cc2)c(=O)[nH]1`, the inhibition was -3.42% (inactive).

Consider `O=C(NCc1ccco1)c1nc2c(nnn2Cc2ccccc2Cl)c(=O)[nH]1`, for which the inhibition was -1.35% (inactive).

As to `COc1cc(/C=C2\SC(=O)N(c3ccc(Cl)cc3)C2=O)cc([N+](=O)[O-])c1O`, the inhibition was 3.7% (inactive).

Regarding `COc1cc(/C=C2\SC(=O)N(Cc3ccc(F)cc3)C2=O)cc([N+](=O)[O-])c1O`, the inhibition was 14.6% (inactive).

For `CC(C)c1ccc(CCNC(=O)CCNS(=O)(=O)c2ccc(Br)cc2)cc1`, the inhibition was 2.95% (inactive).

For `CC1CCCN(CCCOc2ccc(Br)cc2Cl)C1` (centres undefined), the inhibition was -5.92% (inactive).

`C=CCn1c(SCC(=O)c2[nH]c(C)c(C(=O)OCC)c2C)nc2scc(-c3ccccc3)c2c1=O`: the inhibition was 0.73% (inactive).

Regarding `Nc1ccccc1-c1nnc(SCc2ccccc2F)[nH]c1=O`, the inhibition was 2.71% (inactive).

Take `CCC1Nc2ccccc2-c2nnc(SC)nc2O1` (centres undefined): the inhibition was 6.45% (inactive).

In the case of `O=c1cc(-c2ccccc2)nc(SCc2ccccc2F)[nH]1`, the inhibition was -2.34% (inactive).

`CCSc1nnc2c(n1)OC1(CCCC1)Nc1ccccc1-2`: the inhibition is -4.17% (inactive).

With `Cc1[nH]c(C)c(S(=O)(=O)N(Cc2ccccc2)C(C)C)c1C(=O)N1CCCC1`, the inhibition is -0.98% (inactive).

Consider `COc1ccc(S(=O)(=O)N2CCN(C(=O)CCOc3ccccc3)CC2)cc1OC`, for which the inhibition was 4.1% (inactive).

In the case of `Cc1ccc2c(c1C)NC(C(=O)O)C1CC=CC21` (centres undefined), the inhibition is 9.74% (inactive).

Regarding `CCN(CC(=O)Nc1ccc(NC(C)=O)cc1)C(=O)c1ccc(N2CCC(C)CC2)c([N+](=O)[O-])c1`, the inhibition is -0.77% (inactive).

Consider `O=C(O)C1CCC(NSc2ccccc2[N+](=O)[O-])CC1` (centres undefined), for which the inhibition is 7.73% (inactive).

On to `CCN(CC(=O)Nc1ccc(NC(C)=O)cc1)C(=O)c1ccc(NC2CC2)c([N+](=O)[O-])c1`, for which the inhibition is -1.48% (inactive).

Regarding `O=C(O)c1ccccc1NSc1ccccc1[N+](=O)[O-]`, the inhibition was 21.6% (inactive).

Consider `O=C(O)c1cccc2c1-c1c(cccc1[N+](=O)[O-])C2`, for which the inhibition was -1.17% (inactive).

`Cc1occc1C(=O)NNC(=O)COc1ccc(Br)cc1Br`: the inhibition was -1.83% (inactive).

With `CCNC(=O)C1CCCN(c2nc(C)cc(C)n2)C1` (centres undefined), the inhibition is 3.17% (inactive).

In the case of `Cc1nn(C(=O)c2ccc3c(c2)OCO3)c(N)c1-c1ccccc1`, the inhibition is -2.78% (inactive).

As to `CCc1ccc(/C=C2\SC(=S)N(CCCC(=O)Nc3nccs3)C2=O)cc1`, the inhibition was 5.18% (inactive).

As to `COc1ccc(C(=O)Cn2c(C(C)=O)nc3ccccc32)cc1`, the inhibition is -4.63% (inactive).
